Screening data deposited in PubChem BioAssay by National Center for Advancing Translational Sciences (NCATS).
The list is not random: actives were taken first. Their share in the collection is about 9.8%.
HPGD inh – blocks human HPGD enzyme activity; P15428; purified HPGD, NADH fluorescence kinetic, PGE2 substrate; Potency, µM, inactives show at the top dose activity change, negative = inhibition, most hits filed as inhibitors; 4.3% of 150,000 active; also: potency is read from the fitted curve at half-maximal effect; % is scaled to controls: 0 for no effect and ±100 for the full control effect
Target sequence (P15428 whole entry, looked up): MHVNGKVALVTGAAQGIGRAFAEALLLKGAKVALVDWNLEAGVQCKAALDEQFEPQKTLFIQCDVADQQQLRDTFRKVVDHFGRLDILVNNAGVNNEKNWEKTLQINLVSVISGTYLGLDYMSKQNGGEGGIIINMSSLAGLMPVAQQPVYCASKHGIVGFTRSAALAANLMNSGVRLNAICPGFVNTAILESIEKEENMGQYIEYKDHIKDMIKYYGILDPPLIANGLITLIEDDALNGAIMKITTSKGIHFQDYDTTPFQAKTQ
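NADH formation kinetics: reaction with 30 uM PGE2 and 1 mM NAD+ (final), 20 nM enzyme, Tris-HCl pH 8 with Tween 20, after 15 min compound preincubation at room temperature. Fluorescence change, last versus first of five reads.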
JMJD2E inh – inhibitors of human JMJD2E histone demethylase. JMJD2E catalytic domain, FDH-coupled NADH fluorescence (FDH is formaldehyde dehydrogenase). Potency, µM (highest dose often 57.1 µM), without a hit: at the top dose activity change, negative = inhibition, actives largely listed as inhibitors. 1.6% of 230,000 active. AID 2147;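 also: potency is read from the fitted curve at half-maximal effect; 0% = wells with enzyme and -100% = buffer wells without enzyme; nearly all actives have a fitted effect of over 50% in size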
Target sequence (B2RXH2 1-337 limits assumed): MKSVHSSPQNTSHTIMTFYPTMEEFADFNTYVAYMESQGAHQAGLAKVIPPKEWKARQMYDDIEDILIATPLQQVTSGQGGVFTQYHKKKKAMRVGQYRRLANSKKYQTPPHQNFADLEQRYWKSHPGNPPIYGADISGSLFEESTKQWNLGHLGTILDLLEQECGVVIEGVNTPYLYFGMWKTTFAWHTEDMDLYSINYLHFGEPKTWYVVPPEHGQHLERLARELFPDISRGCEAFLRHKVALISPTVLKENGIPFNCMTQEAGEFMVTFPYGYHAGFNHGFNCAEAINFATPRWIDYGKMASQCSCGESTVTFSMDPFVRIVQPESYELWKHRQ
ALDH1A1 block – inhibitors of human aldehyde dehydrogenase 1A1; P00352; 7.3% of 220,000 active; Potency, µM (top dose mostly 75.3 µM), for the others: at the highest dose activity, negative = inhibition, hits mostly inhibitors; Purified ALDH1A1, NADH fluorescence, propionaldehyde substrate;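 also: potency is read from the fitted curve at half-maximal effect; plate controls were no enzyme wells and a reference inhibitor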
HTT aggregate – mutant huntingtin aggregation inhibition; 1.1% of 220,000 active; PC12 HttQ103-GFP aggregates, Acumen cytometry, 40 h; Potency, µM (doses to about 46.1 µM), without a hit: top-dose activity change, negative = inhibition, most hits filed as inhibitors; active = well fitted curve in the direction sought with a large enough effect; inconclusive = small, poorly fitted or top-dose-only effect, or another doubt; inactive = no such curve, though single readings can be large; an effect the other way counts as inactive or inconclusive; also: potency is read from the fitted curve at half-maximal effect; % is scaled to controls: 0 for no effect and ±100 for the full control effect; nearly all actives have a fitted effect of over 60% in size
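PC12 cells stably carrying ecdysone-inducible HTT exon 1 Q103–GFP were induced with tebufenozide (100 nM final) and treated with library compounds in titration. GFP aggregates in lysates were counted by laser scanning cytometry.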
CBFb RUNX1 block – blocks binding between human CBF-beta and RUNX1; AID 1477; Potency, µM (series often up to 59.8 µM), without a hit: at the highest dose activity, negative = inhibition, hits mostly inhibitors; AlphaScreen CBFb-His/RUNX1-biotin binding, biochemical; 230,000 tested, under 10 active; active = well fitted curve in the direction sought with a large enough effect; inconclusive = small, poorly fitted or top-dose-only effect, or another doubt; inactive = no such curve, though single readings can be large; an effect the other way counts as inactive or inconclusive; also: % of control where 0% means no effect
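Interaction loss through any mechanism counts as activity. Pre-formed complex of His-CBF-beta and biotin-RUNX1 (30 nM apiece) is incubated with compound 15 min, then with 50 ng nickel and 50 ng streptavidin beads for 90 min before AlphaScreen detection.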
HTT cytoprotect – cytoprotection in Huntington HTT-Q103 PC12 cell model; PC12 HTT-Q103 induced, cytoprotection, ATP luminescence, 40 h; Potency, µM (doses to about 56.4 µM), inactives show cytoprotection (ATP increase), actives largely listed as activators; 0.14% of 230,000 active; AID 1471; active = well fitted curve in the direction sought with a large enough effect; inconclusive = small, poorly fitted or top-dose-only effect, or another doubt; inactive = no such curve, though single readings can be large; an effect the other way counts as inactive or inconclusive; also: potency is read from the fitted curve at half-maximal effect; % of control where 0% means no effect; nearly all actives have a fitted effect of over 45% in size
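Compounds added alongside 100 nM tebufenozide, which induces toxic Q103 huntingtin exon 1-GFP in stable PC12 cells; surviving cells quantified by luminescent ATP measurement. Medium: phenol red-free DMEM, 5% equine and 5% calf serum.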
Active calls of the source: *; ? = inconclusive; / = not tested or not shown; [ ] = dose if it differs, or a comment. Unless noted, calls follow the shape of the dose curve; as a rule, active = well fitted inhibition curve with a large enough effect (not every such curve was filed as active); inconclusive = small, poorly fitted or top-dose-only effect, or another doubt; inactive = no such curve, though single readings can be large or run the other way.

SMILES | HPGD inh | JMJD2E inh | ALDH1A1 block | HTT aggregate | CBFb RUNX1 block | HTT cytoprotect
COC(=O)c1ccc(CS(=O)(=O)c2ccccc2C)o1 | -13% | -6% | 2.2µM* | ? | -2% | -15%
CCN1C(=O)C(CC(=O)Nc2ccc(OC)cc2)N(CCc2ccccc2F)C1=S (configuration not stated) | / | 4% | / | -3%[9.22 µM] | 3% | 0%[10 µM]
CCc1nnc(NS(=O)(=O)c2ccc(NC(=S)NC(=O)c3ccc(OC)c(OC)c3)cc2)s1 | ? | -4% | 7.9µM* | 14% | 6% | -6%[10 µM]
COCCCn1c(SCC(=O)Nc2cccc(C(=O)OC)c2)nnc1-c1ccncc1 | / | 4% | 12% | 5% | -1% | -9%[10 µM]
CC(Oc1ccc(Cl)cc1Cl)C(=O)NN=C1CCN(C)CC1 (configuration not stated) | -3% | -8% | 2.5µM* | -11% | 1% | /
Cc1nc(N2CCCCC2)nc(N2CCCCC2)c1C=O | / | 0% | ? | -13% | -1% | -31%
COc1cc(O)c2c(=O)c3c(OC)c(O)ccc3oc2c1 | ? | ? | ? | 15% | 0%[2.36 µM] | /
COc1cc(/C=N/NC(=O)CC2(C)OCCCO2)ccc1OCc1ccccc1 | ? | -4% | 11µM* | -11% | -6% | -4%[10 µM]
O=C(N/N=C/c1ccccn1)c1cc(-c2ccccc2)nc2ccccc12 | / | 25µM* | / | ? | -25% | -13%[10 µM]
CCOC(=O)C(=O)/C(=C\N(C)C)c1onc(-c2c(Cl)cccc2Cl)c1C(=O)OC | 14µM* | 3% | 11% | 1% | -3% | -10%[10 µM]
O=C(/C=C/c1ccc(Br)o1)Nc1nccs1 | / | ? | 22µM* | 5% | ? | 0%[10 µM]
COc1ccc2[nH]cc(CCNc3ccnc(-c4ccc5c(c4)OCO5)n3)c2c1 | / | / | ? | / | / | -76%
COc1cc(C(=O)O/N=C2\C=CC(=O)C(C)=C2)cc(OC)c1OC | -15% | 2% | 14µM* | 11µM* | 1% | -113%
Cc1ccc(O)c(C2=NNC(O)(C(F)(F)F)C2)c1 (configuration not stated) | 25µM* | -5% | 9% | 4% | 1% | 0%
CC(=O)Nc1ccc(C(C#N)c2ccccc2)cc1 (configuration not stated) | / | -1% | 14µM* | 2%[9.22 µM] | 2% | 7%[10 µM]
CN(CC(=O)Nc1ccccc1Br)Cc1nc2ccccc2c(=O)[nH]1 | -5% | 5% | -4% | -9% | 6% | -7%
COC(=O)C1=C(C)N=C2SC(C#N)=C(N)N2C1c1ccc(OC)cc1 (configuration not stated) | -18% | -1% | ? | ? | 1% | 23%
O=C(CCl)Nc1ccccc1Sc1ccccc1 | -8% | -1% | 4µM* | -2%[9.22 µM] | 4% | 5%
CCN(CC)S(=O)(=O)c1ccc(OC)c(NC(=O)CSc2ccccc2)c1 | -15% | -7% | -11% | 11% | 4% | -15%
CCOC(=O)N1CCN(C(=O)CSc2ccc3nnc(CCNC(=O)c4ccc(OC)cc4)n3n2)CC1 | / | ? | 7.9µM* | -2% | -3% | 9%
CCOC(=O)c1[nH]c2ccccc2c1NC(=O)C(C)(C)C | ? | ? | ? | -2% | -4% | -13%
Cc1cc(N2CCOCC2)nc2ccc(NC(=O)CCC(=O)N3CCCC(C)C3)cc12 (configuration not stated) | ? | ? | ? | ? | -1% | -24%
Cc1ccc(NCCC(=O)c2ccc(Cl)c(Cl)c2)cc1 | -15% | 3% | 0.79µM* | ? | -9% | -7%
CC(=O)c1cc(NC(=O)c2ccc(C)cc2)c(=O)oc1/C=C/N(C)C | -9% | 0% | ? | 1% | 3% | -3%[10 µM]
Cc1oc(C)c2c(=O)ccc3c(c12)OC(N)=C(C#N)C3c1ccccc1 (configuration not stated) | -11% | ? | ? | 31% | -4% | 10%[10 µM]
SMILES | HPGD inh | JMJD2E inh | ALDH1A1 block | HTT aggregate | CBFb RUNX1 block | HTT cytoprotect
Cc1nc(N2CCCCC2)sc1C(=O)c1ccc(Cl)c([N+](=O)[O-])c1 | / | -18% | 7.9µM* | -3% | ? | ?
O=C(CSc1nc(-c2ccc(F)cc2)cs1)N1CCN(C(=O)c2ccco2)CC1 | ? | -8% | 14µM* | -13% | -7% | -30%
COc1ccc(S(=O)(=O)NCCOc2ccccc2)cc1OC | -9% | -5% | 0% | 3% | 10% | 2%[0.074 µM]
O=C(NNc1nc2ccc(Cl)cc2s1)c1cc(-c2cccs2)nc2ccccc12 | -17% | ? | 34% | 14µM* | 0%[2.36 µM] | /
S=C(NCCN1CCOCC1)NC1CCCC1 | / | 5% | 12% | 18% | 13% | /
CC(C)OC(=O)c1c(NC(=O)CCC(=O)O)sc2c1CCCCC2 | -4% | -4% | -7% | 14% | 10% | /
CNCc1ccccc1Sc1ccc(O)c(O)c1 | 18µM* | 14µM* | 0.56µM* | ? | / | /
CCCC(=O)Nc1sc(Cc2ccccc2)c(C)c1C(N)=O | / | 4% | 1.8µM* | 8%[9.22 µM] | 3% | 6%[10 µM]
CN(CC(=O)NCc1ccc2c(c1)OCO2)S(=O)(=O)c1ccc(Br)s1 | ? | 6% | -10% | -24% | -7% | -8%
c1ccc(CSc2nnc(-c3sccc3-n3cccc3)o2)cc1 | -30% | -4% | ? | -19% | 13% | -38%
O=C(O)CCNS(=O)(=O)c1ccc(Oc2ccccc2)cc1 | 0% | 0% | 7% | -8% | 3% | -17%[0.074 µM]
COc1ccc(NC(=S)Nc2ccc(OCc3ccccc3)cc2)cc1OC | -15% | 5% | 18µM* | -27% | 5% | 13%[10 µM]
Cc1ccc(C2N=C(N)Nc3nc(=O)c4ccccc4n32)cc1 (configuration not stated) | / | ? | / | 5%[9.22 µM] | -4% | 6%[10 µM]
Cc1cccn2c(=O)c(/C=C(\C#N)S(=O)(=O)c3ccccc3)c(N3CCC(C(N)=O)CC3)nc12 | 28µM* | -11% | ? | 0% | -1% | -7%
CCCCOc1ccc(N2CC(C(=O)NCCc3ccc(OC)c(OC)c3)CC2=O)cc1 (configuration not stated) | / | 3% | 6% | -20% | 4% | -39%
COc1ccc(Cc2nn3c(Cn4nnc5ccccc54)nnc3s2)cc1 | 22µM* | -6% | 11µM* | -7% | -7% | 14%[10 µM]
COc1ccc(/C=C2\CCCC(C(=O)C(F)(F)F)=C2O)cc1OC | / | 25µM* | 0.13µM* | ? | 1% | /
CCCN1Cc2cccc(C(=O)Nc3ccc(-c4nc5ccccc5[nH]4)cc3)c2C1=O | -18% | ? | -4% | 12% | 21% | 4%[10 µM]
